Assay [1] in a line: qHTS assay for measurement of the activity of small molecule inhibitors on Zika virus induced Caspase-3 activity in human astrocytoma cells (AID 1224859).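 Note: plate controls were ZIKV-infected untreated cells for no effect and uninfected cells for full effect.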 The gist of the method:
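A cell-based luminescent caspase-3/7 assay used SNB-19 cells infected with ZIKV (2 FFU/cell) for 6 h following 1 h compound pretreatment.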
In general terms: Quantitative high-throughput screening tests each substance at several concentrations.

Assay [2] is described as follows: qHTS assay to identify small molecule inhibitors of chordoma cells - UCH-1 (AID 1259355). Note: % is set by controls: 0 for no effect and ±100 for the full control effect; nearly all actives have a fitted effect of over 55% in size. The essentials:
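Cells (800/well) were seeded and left overnight at 37 C, 5% CO2, then treated with drugs at 15 concentrations plus a combination mix of auranofin, camptothecin, doxorubicin, rubitecan and topotecan. Viability after 48hr was read by CellTiter-Glo luminescence.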

Assay [3] can be described thus: NS1 protein of Zika virus - qHTS assay to identify small molecule inhibitors in human HEK 293 cells (AID 1347053).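 Note: series mostly up to about 46 µM; plate controls were infected untreated cells for no effect and uninfected cells for full effect; nearly all actives have a fitted effect of over 55% in size.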 The gist of the method: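 HEK 293 cells pretreated with compound for 1 h, then infected with ZIKV MR766 (MOI 0.5) for 24 h at 37 C. NS1 detected by TR-FRET with two anti-NS1 antibodies; normalized to uninfected (0%) and infected (100%) wells.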
A short description of assay [4]: qHTS of pediatric cancer cell lines to identify multiple opportunities for drug repurposing: Primary screen for TC32 cells (AID 1347089). Note: % is set by controls: 0 for no effect and ±100 for the full control effect; nearly all actives have a fitted effect of over 60% in size. The gist of the method: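 Luminescent CellTiter-Glo read-out of metabolically active TC32 cells after 48 h compound exposure. Primary: MIPE 11-point, 0.78 nM–46 µM; NPC 8-point, 0.59 nM–46 µM. Confirmatory: 11-point dilutions.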

Assay [5] in a line: qHTS of pediatric cancer cell lines to identify multiple opportunities for drug repurposing: Primary screen for DAOY cells (AID 1347090).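 Note: series mostly up to about 46 µM; plate controls were DMSO for no effect and bortezomib for full effect; nearly all actives have a fitted effect of over 55% in size.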 The essentials:
(§1)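 Viability measured as metabolically active cells via CellTiter-Glo luminescence following 48 hours of compound exposure, 11-point dilutions in confirmatory testing. 500-1,000 cells/well plated 5 hours before dosing; controls were DMSO and 2.3 µM bortezomib.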

Assay [6] in a line: qHTS of pediatric cancer cell lines to identify multiple opportunities for drug repurposing: Primary screen for SK-N-MC cells (AID 1347093).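 For activity change, negative = cytotoxic: series mostly up to about 46 µM; plate controls were DMSO neutral control for no effect and bortezomib for full effect.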 Note: potency is the fitted concentration of half-maximal effect. The essentials: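 Metabolically active cells were quantified by ATP-dependent luminescence (CellTiter-Glo, 15 min at room temperature) following 48 h treatment. Cells had been plated at 500-1,000 per well and settled for 5 h beforehand.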

Assay [7] can be described thus: qHTS of pediatric cancer cell lines to identify multiple opportunities for drug repurposing: Primary screen for SJ-GBM2 cells (AID 1347091).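 Note: plate controls were DMSO neutral control for no effect and bortezomib for full effect.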 The gist of the method: as §1
Assay [8] is described as follows: qHTS of pediatric cancer cell lines to identify multiple opportunities for drug repurposing: Primary screen for A673 cells (AID 1347092). Note: % is set by controls: 0 for no effect and ±100 for the full control effect; nearly all actives have a fitted effect of over 45% in size. The gist of the method:
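A673 cells (500-1,000 cells/well in growth media) were pre-incubated 5 h at 37 degrees C, then exposed to compounds for 48 h. Viability was read as CellTiter-Glo luminescence; concentration-response curves came directly from the primary screen.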

Assay [9] in a line: P-glycoprotein substrates identified in KB-8-5-11 adenocarcinoma cell line, qHTS therapeutic library screen (AID 1346987). Note: series mostly up to about 44 µM; % is set by controls: 0 for no effect and ±100 for the full control effect; nearly all actives have a fitted effect of over 65% in size. The essentials: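 Steps: plate 500 KB-8-5-11 cells/well in DMEM + 10% FCS (colchicine removed); pin compounds in dose-response; incubate 72 h, 37 degree C, 5% CO2; add CellTiter-Glo, 5 min; read luminescence.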
A short description of assay [10]: qHTS of pediatric cancer cell lines to identify multiple opportunities for drug repurposing: Primary screen for BT-37 cells (AID 1347094).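 Note: series mostly up to about 57 µM; plate controls were DMSO for no effect and bortezomib for full effect.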 The gist of the method: (§2)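 Viability was measured as metabolically active cells after 48 hours of treatment, read by CellTiter-Glo luminescence. Compounds were tested at multiple final concentrations, giving concentration-response curves.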

The nature of assay [11]: qHTS of pediatric cancer cell lines to identify multiple opportunities for drug repurposing: Primary screen for NB-EBc1 cells (AID 1347095).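 For activity change, negative = cytotoxic: plate controls were DMSO neutral control for no effect and bortezomib for full effect.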 Note: potency is the fitted concentration of half-maximal effect. The essentials: as §2

A number with no mark means an inactive call. Results filed as inconclusive are left out. Active and inactive are the calls of the source. Calls come from the whole dose curve; as a rule, active = well fitted curve in the direction sought with a large enough effect; inconclusive = small, poorly fitted or top-dose-only effect, or another doubt; inactive = no such curve, though single readings can be large; an effect the other way counts as inactive or inconclusive.

The text below walks through data of PubChem BioAssay (NCATS).

On to `COc1ccc(C(Cl)=C(c2ccc(OC)cc2)c2ccc(OC)cc2)cc1`, for which, in assay [1], the call was inactive. Also, the Potency entry in [2], in assay [3], in assay [4], in assay [5] and in assay [6] was “inactive” throughout.
`CN1CCN(C2=Nc3cc(F)ccc3Cc3ccccc32)CC1`: the call in assay [1] was inactive. Moreover, the Potency entry in assay [2], in assay [3], in assay [4], in assay [5], in assay [7] and in assay [8] was “inactive” in each case.
Take `C=C[C@H]1CN2CC[C@H]1C[C@@H]2[C@@H](O)c1ccnc2ccc(OC)cc12`: in assay [1], the call was inactive. For the same compound, the Potency entry in assay [2], in [9], in assay [3], in assay [4], in [5] and in [7] was “inactive” each time. The Potency result in [8], in assay [6] and in assay [10] was “inactive” throughout.
Consider `N=C(N)N1CCc2ccccc2C1`, for which the activity change, negative = inhibition in assay [1] is -0.144% [at 4.53 µM]; in [3], -16.4% [at 4.81 µM]. The Potency result in assay [2] and in assay [9] was “inactive” throughout. The activity change, negative = cytotoxic was 1.67% [at 4.81 µM] in [4]; -21.6% [at 4.84 µM] in [5]; -18% [at 4.84 µM] in assay [8]; -27.9% [at 4.84 µM] in [6]; -4.38% [at 6.03 µM] in [10]; 5.74% [at 4.84 µM] in assay [11].
`C/C=C/c1ccc(O)c(OC)c1`: in assay [1], the result was inactive. The Potency entry in assay [2], in assay [9], in assay [3], in assay [4], in [7] and in assay [8] was “inactive” in each case. Moreover, the Potency result in assay [6], in assay [10] and in assay [11] was “inactive” in each case.
As to `CCNC(=O)NCc1cccc(Cl)c1`, the result in assay [1] was inactive. For the same compound, the Potency result in assay [2], in assay [9], in assay [3], in assay [4], in assay [5] and in assay [7] was “inactive” each time. For the same compound, the Potency entry in assay [8], in [6], in assay [10] and in assay [11] was “inactive” throughout.
In the case of `CC(=O)OC[C@H]1O[C@@H](n2ncc(=O)[nH]c2=O)[C@H](OC(C)=O)[C@@H]1OC(C)=O`, the outcome in assay [1] was inactive. For the same compound, in [2], the Potency entry is “inactive”. Further, the Potency is 0.335 µM (active) in assay [6] and 23.7 µM (active) in assay [11].
Take `CC(O)Cn1cnc2c1c(=O)n(C)c(=O)n2C` (stereo not drawn): the compound was classed as inactive in [1]. Also, the Potency entry in [2], in assay [9], in [3], in assay [4], in assay [5] and in [7] was “inactive” in each case. The Potency result in assay [8], in assay [6] and in assay [10] was “inactive” throughout.
For `CC(C)CCCC(C)N` (stereo not drawn), the call in assay [1] was inactive. For the same compound, the Potency entry in assay [2], in assay [9], in [3], in assay [4], in assay [5] and in [7] was “inactive” throughout. In addition, the Potency entry in [8], in [10] and in assay [11] was “inactive” in each case.
In the case of `CCOC(=O)c1ccc(N)cc1`, the result in assay [1] was inactive. The Potency result in assay [2], in [9], in assay [3], in assay [4], in assay [7] and in assay [8] was “inactive” each time. Also, the Potency result in [10] and in assay [11] was “inactive” each time.
Regarding `Cn1c(=O)c2[nH]c(Br)nc2n(C)c1=O`, in assay [1], the call was inactive. The Potency entry in assay [2], in [9], in assay [3], in [4], in assay [5] and in assay [7] was “inactive” each time. Moreover, the Potency result in assay [8], in [10] and in assay [11] was “inactive” each time.
As for `O=C(O)CCNC(=O)c1ccccc1`, in assay [1], the compound was called inactive. Further, the Potency entry in [2], in assay [9], in assay [3], in assay [4], in [5] and in assay [7] was “inactive” in each case. In addition, the Potency result in assay [8], in assay [6], in assay [10] and in [11] was “inactive” throughout.
With `CC(=O)NC(=O)c1ccccc1O`, the outcome in [1] was inactive. Further, the Potency result in [2], in assay [9], in [3], in assay [4], in assay [5] and in assay [8] was “inactive” in each case. Besides, the Potency entry in [6], in assay [10] and in [11] was “inactive” in each case.
On to `Cc1c(-c2ccccc2)oc2c(C(=O)OCCN3CCCCC3)cccc2c1=O`, for which the outcome in assay [1] was inactive. Also, the Potency result in assay [2], in [9], in [3], in assay [4], in assay [7] and in [8] was “inactive” in each case. Also, the Potency result in assay [6], in assay [10] and in [11] was “inactive” each time.
